Read-out in assay [1]: Transforming growth factor beta 1 (TGFb1), TGFB1 (gene 7040)
The assay can be described thus: BSK_BE3C_TGFb1: BioMAP Diversity Plus: BE3C Assay for Transforming growth factor beta 1 (TGFb1) Biomarker Activity (AID 2283036;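 as to outcome: TGF-b1 protein level measured by ELISA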). To be noted: primary human bronchial epithelial cells; actives raise or lower the signal. In short, it runs like this:
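In this human primary bronchial epithelial system, an ELISA quantified TGF-b1 one day after dosing. Endpoint changes in either direction were fitted relative to DMSO.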

Read-out in assay [2]: Plasminogen activator inhibitor-1 (PAI1), SERPINE1 (gene 5054)
The assay can be described thus: BSK_BE3C_PAI1: BioMAP Diversity Plus: BE3C Assay for Plasminogen activator inhibitor-1 (PAI1) Biomarker Activity (AID 2283037). Conditions: primary human bronchial epithelial cells; actives raise or lower the signal. In short, it runs like this: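 PAI-1 biomarker levels in treated human bronchial epithelial cells are determined by ELISA at 24 h. Both increases and decreases relative to DMSO are fitted.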

Read-out in assay [3]: urokinase plasminogen activator (uPA), PLAU (gene 5328)
Description: BSK_BE3C_uPA: BioMAP Diversity Plus: BE3C Assay for urokinase plasminogen activator (uPA) Biomarker Activity (AID 2283038).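 As to outcome: uPA protein level quantified by ELISA in cell cultures; uPA read one day after compound addition.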 Conditions: primary human bronchial epithelial cells; actives raise or lower the signal. In a few lines: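 Measured by ELISA: uPA from human primary bronchial epithelial cells 24 h after chemical treatment. Values derive from bidirectional curve fitting with DMSO serving as negative control. Total protein by SRB staining in parallel wells flagged overt cytotoxicity.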

Read-out in assay [4]: Urokinase-type plasminogen activator receptor (uPAR), PLAUR (gene 5329)
The assay can be described thus: BSK_BE3C_uPAR: BioMAP Diversity Plus: BE3C Assay for Urokinase-type plasminogen activator receptor (uPAR) Biomarker Activity (AID 2283039).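 As to outcome: uPAR protein level measured by ELISA on the cells; cells exposed to compound for one day before measurement.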 To be noted: primary human bronchial epithelial cells; actives raise or lower the signal. In a few lines: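 A uPAR ELISA serves as the readout, taken 24 h after treating primary human bronchial epithelial cells. Responses in either direction are fitted against DMSO, which defines baseline activity.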

Read-out in assay [5]: Interleukin-6 (IL6), IL6 (gene 3569)
The assay can be described thus: BSK_CASM3C_IL6: BioMAP Diversity Plus: CASM3C Assay for Interleukin-6 (IL6) Biomarker Activity for (AID 2283040). Conditions: primary human coronary artery smooth muscle cells; actives raise or lower the signal.

Read-out in assay [6]: Tissue plasminogen activator (tPA), PLAT (gene 5327)
The assay can be described thus: BSK_BE3C_tPA: BioMAP Diversity Plus: BE3C Assay for Tissue plasminogen activator (tPA) Biomarker Activity (AID 2283041).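 As to outcome: tPA level quantified by ELISA one day after compound addition.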 To be noted: primary human bronchial epithelial cells; actives raise or lower the signal. In short, it runs like this:
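Bidirectional curve fitting relative to DMSO defined activity, with tPA detected by ELISA in chemically treated human bronchial epithelial primary cells at 24 hours.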

Read-out in assay [7]: Interleukin-8 (IL8), CXCL8 (gene 3576)
The assay can be described thus: BSK_CASM3C_IL8: BioMAP Diversity Plus: CASM3C Assay for Interleukin-8 (IL8) Biomarker Activity (AID 2283042).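 Also: IL-8 protein level quantified by ELISA.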 To be noted: primary human coronary artery smooth muscle cells; actives raise or lower the signal.

Read-out in assay [8]: Human Leukocyte Antigen - DR isotype (HLADR), HLA-DRA (gene 3122)
The assay can be described thus: BSK_CASM3C_HLADR: BioMAP Diversity Plus: CASM3C Assay for Human Leukocyte Antigen - DR isotype (HLADR) Biomarker Activity (AID 2283043).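 Also: cell-surface HLA-DR protein level quantified by ELISA.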 Conditions: primary human coronary artery smooth muscle cells; actives raise or lower the signal.

Read-out in assay [9]: Macrophage colony-stimulating factor (MCSF), CSF1 (gene 1435)
Description: BSK_CASM3C_MCSF: BioMAP Diversity Plus: CASM3C Assay for Macrophage colony-stimulating factor (MCSF) Biomarker Activity (AID 2283044).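 Also: M-CSF protein amount quantified by ELISA after 24 h exposure.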 Conditions: primary human coronary artery smooth muscle cells; actives raise or lower the signal.

Activity calls are given as the source filed them. The calls were made as follows: active = hit-call score of the fitted dose curve at least 0.9, where 1 is the maximum; inactive = score below 0.9.

For `COc1ccc(OC(F)(F)F)cc1CN[C@H]1CCCN[C@H]1c1ccccc1`, the outcome in assay [1], in assay [2], in assay [4], in assay [5], in assay [6] and in [7] was inactive. Also, the outcome in [9] was inactive. The half-maximal activity concentration (AC50) in assay [3] was 20 µM (active); in assay [8], 14.7 µM (active).
In the case of `CCCCCCC(C=O)=Cc1ccccc1`, the result in assay [1], in assay [2], in assay [3], in assay [4], in assay [5] and in [6] was inactive. In addition, the result in assay [7], in assay [8] and in assay [9] was inactive.
`OCC(CO)n1cnc(-c2ccc(F)cc2)c1-c1ccnc(Oc2ccccc2)n1`: the result in [1], in assay [4], in assay [6] and in [7] was inactive. Moreover, the AC50 in assay [2] is 1.29 µM (active); in [3] it was 3.97 µM (active); in assay [5] it was 0.654 µM (active); in assay [8], 0.408 µM (active); in assay [9], 0.759 µM (active).
On to `CO[C@@H]1COCC[C@@H]1N[C@@H]1CC[C@@](C(=O)N2CCc3ncc(C(F)(F)F)cc3C2)(C(C)C)C1`, for which the outcome in assay [1], in [2], in [3], in assay [4], in assay [5] and in [6] was inactive. In addition, the result in assay [7], in assay [8] and in assay [9] was inactive.
Take `COC(=O)CCC(=O)OC`: the outcome in assay [1], in assay [2], in assay [3], in [4], in assay [5] and in [6] was inactive. In addition, the result in assay [7], in [8] and in assay [9] was inactive.
As for `CCCC(=O)O`, the outcome in assay [1], in [2], in assay [3], in assay [4], in assay [5] and in assay [6] was inactive. Moreover, the outcome in assay [7], in assay [8] and in assay [9] was inactive.
On to `CC(=O)O`, for which the outcome in assay [1], in [2], in [3], in [4], in assay [5] and in [6] was inactive. Moreover, the result in assay [7], in assay [8] and in [9] was inactive.
On to `CCCC[C@H]1CN(CC2CCOCC2)C(=O)OC12CCN(C1(C)CCN(C(=O)c3c(C)ncnc3C)CC1)CC2`, for which the outcome in [1], in assay [2], in assay [3], in [4], in assay [5] and in assay [6] was inactive. The result in assay [7], in [8] and in [9] was inactive.
As to `O=Cc1ccccc1C=O`, the result in assay [1], in assay [2], in assay [3], in assay [4], in [6] and in [7] was inactive. The outcome in assay [8] and in assay [9] was inactive.
Take `CCCCCCCC(=O)OC`: the outcome in assay [1], in assay [2], in assay [3], in [4], in [5] and in assay [6] was inactive. Moreover, the outcome in assay [7], in assay [8] and in [9] was inactive.
On to `C/C=C/C=C/C(=O)O`, for which the outcome in [1], in assay [2], in assay [3], in assay [4], in assay [5] and in [6] was inactive. The result in assay [7], in assay [8] and in assay [9] was inactive.
For `O=C1c2c(O)cccc2Cc2cccc(O)c21`, the result in [1], in assay [2], in [3], in [4], in assay [5] and in [6] was inactive. Besides, the outcome in assay [7], in assay [8] and in assay [9] was inactive.
Regarding `CCCCCCCCCCCCCCOS(=O)(=O)O`, the AC50 was 30.5 µM (active) in assay [1]; 20 µM (active) in assay [2]; 28.6 µM (active) in assay [3]; 16.1 µM (active) in assay [4]; 18.8 µM (active) in [6]. The outcome in assay [5], in [7], in [8] and in assay [9] was inactive.
Regarding `C=CCc1ccc(OC)c(OC)c1`, the result in assay [1], in assay [2], in assay [3], in [4], in assay [5] and in assay [6] was inactive. Also, the result in assay [7], in assay [8] and in assay [9] was inactive.
As for `CC(C)COC(=O)CCCCC(=O)OCC(C)C`, the result in assay [1], in [2], in [3], in assay [4], in assay [5] and in [6] was inactive. The result in assay [7], in [8] and in [9] was inactive.
In the case of `O=C1CCCCC1`, the result in assay [1], in assay [2], in assay [3], in [4], in assay [5] and in assay [6] was inactive. For the same compound, the outcome in assay [7], in assay [8] and in assay [9] was inactive.
As to `CN(C)CCCN(C)CCCN(C)C`, the outcome in assay [1], in assay [2], in [3], in assay [4], in assay [5] and in assay [6] was inactive. Besides, the result in assay [7], in [8] and in assay [9] was inactive.
For `CSc1ccc(Oc2ccc(S(N)(=O)=O)cc2CN(C)C)cc1C`, the result in [1], in assay [2], in [3], in assay [4], in assay [5] and in [6] was inactive. Besides, the result in assay [7], in [8] and in assay [9] was inactive.
For the compound `Cc1c(C)c2c(c(C)c1O)CCC(C)(COc1ccc(CC3SC(=O)NC3=O)cc1)O2` (stereo unspecified), the concentration at half-maximal activity (AC50) in assay [1] was 26.2 µM (active); in assay [2], 14.7 µM (active); in assay [3] it was 15.3 µM (active); in assay [4] it was 29.6 µM (active); in assay [6] it was 9.19 µM (active). The result in assay [5], in assay [7], in assay [8] and in assay [9] was inactive.
Turning to `Nc1nc(=S)c2[nH]cnc2[nH]1`, the result in [1], in [2], in [3], in assay [4], in assay [5] and in assay [6] was inactive. In addition, the result in assay [7], in [8] and in assay [9] was inactive.
Regarding `Cc1ccc(C(C)(C)C)c(O)c1`, the result in [1], in assay [2], in [3], in [4], in assay [5] and in assay [6] was inactive. The result in assay [7], in [8] and in assay [9] was inactive.
Consider `CC(C)(C)c1ccccc1`, for which the result in assay [1], in [2], in assay [3], in assay [4], in assay [5] and in [6] was inactive. The result in [7], in assay [8] and in assay [9] was inactive.
With `COc1ccc(C(=O)Nc2nc3ccccc3c(NCc3ccccc3)c2C#N)cc1`, the outcome in [1], in assay [2], in assay [3], in [4], in [5] and in [6] was inactive. The result in assay [7], in [8] and in [9] was inactive.

As usually defined, the AC50 is the concentration at which the activity in the assay is half-maximal.

The values above are taken from PubChem BioAssay (EPA / NIEHS).
